Results from PubChem BioAssay (NCI).
The panel holds about 83,000 compounds, 20% with a hit somewhere; the sample as a whole holds those more often.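 Single-concentration screen, 48 h exposure, 96-well plates. Endpoint: percent growth. Below 10 = active.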 Unmarked numbers belong to inactive results. Active and inactive are the calls of the source.

What was measured:
Assay in all cases: NCI-60 one-dose screen, 48 h (100 = growth as untreated, 0 = no growth, -100 = all killed)
Details in all cases: 10 µM unless noted
[1] = system: EKVX NSCLC
[2] = system: SN12C renal
[3] = system: UO-31 renal
[4] = system: TK-10 renal
[5] = system: ACHN renal
[6] = system: CAKI-1 renal
[7] = system: A498 renal
[8] = system: CCRF-CEM leukemia
[9] = system: MOLT-4 leukemia

Row | SMILES | growth [1] | growth [2] | growth [3] | growth [4] | growth [5] | growth [6] | growth [7] | growth [8] | growth [9]
1 | Clc1ccc2c(N/N=C/c3c[nH]c4ccccc34)ccnc2c1 | -79.3% (active) | -77.2% (active) | -95.1% (active) | -91.9% (active) | -98.1% (active) | -97.5% (active) | -93.6% (active) | -10% (active) | -48.5% (active)
2 | Brc1cc(-c2cc(-c3ccc4c(c3)OCCO4)[nH]n2)cs1 | 62.4% | 65% | 54.6% | 138% | 56% | 33.8% | 48.6% | 23.4% | 27.8%
3 | Cn1cc(-c2nn3cc(-c4ccncc4)nc3s2)c2cc(F)ccc21 | 72.9% | 88.6% | 55.1% | 155% | 84% | 63.4% | 96.3% | 16% | 37.3%
4 | CC(C)(C)c1cc(NC(=O)Nc2ccc(-c3cn4c5c(sc4n3)CCc3c[nH]cc3-5)cc2)no1 | 32.9% | 44.2% | 7.92% (active) | 65.2% | 21.2% | 13.9% | -17.9% (active) | 15.1% | -10.8% (active)
5 | NS(=O)(=O)c1cccc(Nc2nc(SCC(=O)c3ccc(Cl)cc3)nc3c2CCC3)c1 | 97.7% | 98% | 90.9% | 119% | 92.4% | 86.7% | 79.4% | 98.3% | 105%
6 | Cn1c(SCC(=O)c2ccco2)nc2ccccc2c1=O | 55.2% | 105% | 68.7% | 146% | 101% | 74.7% | 144% | 98.8% | 96%
